35 compounds from PubChem BioAssay (NCI) can be followed below.

About 79,000 compounds went through this panel and 15% of them were active in at least one assay; those are over-represented in the sample as a whole. A number with no mark means an inactive call. Active and inactive are the calls of the source. Cut-off read from the data, not from the text of the source: active = growth inhibition above about 70%; inactive = the rest. *1 amine or outer side, *2 acyl side, *3 side chain or, on linkers, in order; H or OH if unused. Where a SMILES comes first, the peptide text is derived from it. Bridges are numbered along the chain shown (N, C = ends). Roman numbers before positions name the chains, in order. [ ]: non-standard residue; d: D form. The star is where a group is joined. Actinocin(9to1) = Cc1c2oc3c(C)ccc(C(=O)[*:1])c3nc-2c(C(=O)[*:2])c(N)c1=O; X13 = O=C1CC(C(=O)[*:2])N([*:1])C1; NMeV = CN[CH](C(=O)O)C(C)C; Cbz = O=C(OCc1ccccc1)*; Sar = CNCC(=O)O

A short description of assay [1]: NCI Yeast Anticancer Drug Screen. Data for the rad50 strain (AID 155).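 Note: 0% = growth of vehicle-only cultures of the same strain.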 As to conditions: S. cerevisiae rad50 strain growth inhibition; at 50.0 µM; hits give high values. In a few lines: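 Vehicle-treated cultures provide the reference for the growth inhibition reported for compound-exposed, repair-deficient yeast.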
The nature of assay [2]: NCI Yeast Anticancer Drug Screen. Data for the mec2-1 strain (AID 157). The note with it: S. cerevisiae mec2-1 strain, at 50.0 µM, hits give high values. The procedure, abridged:
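Test agents were screened against the mec2-1 yeast strain, with defined DNA repair or cell cycle alteration. Growth was scored as inhibition against vehicle-only controls.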

A short description of assay [3]: NCI Yeast Anticancer Drug Screen. Data for the sgs1 mgt1 strain (AID 161).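 Note: 0% = growth of cultures given vehicle only.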 The note with it: S. cerevisiae sgs1 mgt1 strain, at 50.0 µM, hits give high values. The procedure, abridged:
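Test agents were incubated with a DNA-repair-mutant yeast strain. Growth was then read and compared against vehicle-treated controls.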

The nature of assay [4]: NCI Yeast Anticancer Drug Screen. Data for the cln2 rad14 strain (AID 165).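 Note: 0% = growth equal to vehicle treated cultures.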 The note with it: S. cerevisiae cln2 rad14 strain, at 50.0 µM, hits give high values. The procedure, abridged: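 Growth of compound-exposed yeast (cln2 rad14 genotype) measured and expressed as inhibition relative to vehicle.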
The nature of assay [5]: NCI Yeast Anticancer Drug Screen. Data for the bub3 strain (AID 167). The note with it: S. cerevisiae bub3 mutant strain, at 50.0 µM, hits give high values. In a few lines:
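Mutant yeast screening strain plus compound; vehicle-treated cultures serve as the 0% inhibition reference.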

A short description of assay [6]: NCI Yeast Anticancer Drug Screen. Data for the mlh1 rad18 strain (AID 175). As to conditions: S. cerevisiae mlh1 rad18 strain growth inhibition; at 50.0 µM; hits give high values. In a few lines:
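In this whole-cell yeast screen, a strain with altered DNA damage repair is challenged with compound, and its growth is measured against matched vehicle-treated controls.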

Take `Cc1c2oc3c(C)ccc(C(=O)NC4C(=O)NC(C(C)C)C(=O)N5CC(=O)CC5C(=O)N(C)CC(=O)N(C)C(C(C)C)C(=O)OC4C)c3nc-2c(C(=O)NC2C(=O)NC(C(C)C)C(=O)N3CC(=O)CC3C(=O)N(C)CC(=O)N(C)C(C(C)C)C(=O)OC2C)c(N)c1=O` (stereo not given) (I: TV[X13][Sar][NMeV] / II: TV[X13][Sar][NMeV]; ester I:1-I:C, II:1-II:C; linker I:N-II:N via Actinocin(9to1); configuration not given here): the growth inhibition in assay [1] is -22.6%; in assay [2], -1.65%; in assay [3], -3.1%; in assay [4], 52.4%; in assay [5] it was -3.25%; in assay [6], -42.8%.
Turning to `O=C1C(=O)C(CCc2ccccc2)C(=O)/C1=C\c1ccccc1` (stereo not given), the growth inhibition in assay [1] is 4.4%; in assay [2], 17.6%; in assay [3], 10.6%; in assay [4], -10.4%; in assay [5], -6.55%; in assay [6], 20.2%.
As to `Cn1c(-c2ccccc2)c/c(=N\NS(C)(=O)=O)c2cc(S(=O)(=O)O)ccc21`, the growth inhibition in assay [1] was -7.1%; in assay [2], -27.7%; in assay [3], -0.25%; in assay [4], -3%; in assay [5], 11.2%; in assay [6], 10.2%.
For `O=C1CCCC2=C1C(c1ccc(Cl)c(Cl)c1)C1=C(CCCC1=O)O2`, the growth inhibition in assay [1] was 1.05%; in assay [2], 7.05%; in assay [3] it was -7.25%; in assay [4], -18.5%; in assay [5], 12.6%; in assay [6], 6.45%.
In the case of `CCC(=O)C(C)C(=O)N(CC(C)C)CC(C)C` (stereo not given), the growth inhibition in assay [1] was -12.7%; in assay [2], -6.85%; in assay [3], -5.3%; in assay [4] it was -11.8%; in assay [5], -0.2%; in assay [6], -19.8%.
For `O=C(Nc1ccccc1O)c1ccc([N+](=O)[O-])cc1`, the growth inhibition in assay [1] is 2.2%; in assay [2] it was 34.4%; in assay [3], -4.4%; in assay [4], -15.6%; in assay [5], 20.4%; in assay [6] it was 19.1%.
Take `CC(=O)Oc1cc2c(cc1C(NC(N)=O)c1ccc3c(c1)OCO3)OCO2` (stereo not given): the growth inhibition in assay [1] was 1.95%; in assay [2], 2.7%; in assay [3] it was 1.55%; in assay [4], -11.2%; in assay [5] it was 16.4%; in assay [6], 12.4%.
Regarding `CCCCCCCCCCCCCCCCOc1ccc(/C=N/Nc2ccccc2)cc1OC`, the growth inhibition in assay [1] was -20.1%; in assay [2] it was -22.2%; in assay [3], -25.9%; in assay [4] it was 0.95%; in assay [5], -32%; in assay [6] it was -13.6%.
`O=C(CCCn1ccnc1[N+](=O)[O-])NCCn1ccnc1[N+](=O)[O-]`: the growth inhibition in assay [1] is 5.95%; in assay [2], 9.35%; in assay [3], -9.9%; in assay [4] it was 17.4%; in assay [5] it was -11.8%; in assay [6] it was -12.3%.
Regarding `CC12C(=O)NC(c3ccccc3)(c3ccccc31)C1C(=O)N(C(N)=O)C(=O)C12` (stereo not given), the growth inhibition was 13.9% in assay [1]; 7.35% in assay [2]; 25.6% in assay [3]; -3.05% in assay [4]; -15.2% in assay [5]; 4.4% in assay [6].
As for `CC1C=C(OC(=O)c2ccccc2)C(=O)C(n2cc(F)c(=O)n(C(=O)c3ccccc3)c2=O)O1` (stereo not given), the growth inhibition in assay [1] was 43.2%; in assay [2], 47.3%; in assay [3], 68.7%; in assay [4], 0.1%; in assay [5] it was -1.25%; in assay [6], 15.6%.
Turning to `CC(O)C(O)C(O)CO` (stereo not given), the growth inhibition in assay [1] is 6.1%; in assay [2], 18.4%; in assay [3], -3.85%; in assay [4], 19.8%; in assay [5], 24.4%; in assay [6], 8.95%.
`CCOc1ccc(Nc2nc(N)nc(N)c2N)cc1`: the growth inhibition is 2.85% in assay [1]; 10.8% in assay [2]; -8.95% in assay [3]; -13.7% in assay [4]; -20.4% in assay [5]; 3.8% in assay [6].
With `O=C(NCCCCCCNC(=O)Nc1cccc(C(F)(F)F)c1)Nc1cccc(C(F)(F)F)c1`, the growth inhibition in assay [1] was -9.65%; in assay [2], -13.7%; in assay [3], -4.05%; in assay [4] it was -19.1%; in assay [5], 2.4%; in assay [6], 8.8%.
As to `C=C1CCN(c2ccc([N+](=O)[O-])cc2)C1=O`, the growth inhibition in assay [1] was 0%; in assay [2] it was -11.2%; in assay [3], 4.05%; in assay [4], -37.6%; in assay [5], 10.3%; in assay [6], 10.3%.
In the case of `CC(C)=CC(C)(O)c1nc2ccccc2s1` (stereo not given), the growth inhibition in assay [1] is -2.75%; in assay [2], 21.7%; in assay [3], 7.25%; in assay [4], -6.95%; in assay [5] it was 1.1%; in assay [6], 5.2%.
Turning to `Nc1nc(N)c2cc(N3CCCC3c3ccc(Cl)cc3)ccc2n1` (stereo not given), the growth inhibition in assay [1] is 90.8% (active); in assay [2], 92.5% (active); in assay [3], 91.5% (active); in assay [4] it was 90.5% (active); in assay [5] it was 91.6% (active); in assay [6], 91% (active).
Consider `COc1cc(/C=N/NC2=NCCN2)ccc1O`, for which the growth inhibition in assay [1] was 24.4%; in assay [2], 11.8%; in assay [3], 13.2%; in assay [4] it was 14.8%; in assay [5] it was 18.9%; in assay [6], 11.8%.
Consider `CCOC(=O)C1CC(CCl)OC1=O` (stereo not given), for which the growth inhibition is -3.65% in assay [1]; 7.1% in assay [2]; 2.1% in assay [3]; -22.9% in assay [4]; 0.6% in assay [5]; 3.95% in assay [6].
Turning to `Cc1ccccc1-c1c2ccccc2cc2c1ccc1ccccc12`, the growth inhibition was 12% in assay [1]; -21.7% in assay [2]; -5.05% in assay [3]; -20.9% in assay [4]; 9.35% in assay [5]; 0.35% in assay [6].
`COc1c2c(c3ccccc3c1O)C1C=CC2C1` (stereo not given): the growth inhibition was 7.6% in assay [1]; 7.6% in assay [2]; -37.7% in assay [3]; -5.25% in assay [4]; 0.25% in assay [5]; -16.3% in assay [6].
As for `Cc1ccc(C(=O)CCN2CCOCC2)c(C)c1`, the growth inhibition was 40.1% in assay [1]; 5.55% in assay [2]; 26.6% in assay [3]; -4.65% in assay [4]; 29.1% in assay [5]; 31% in assay [6].
Consider `COC(=O)C(C(=O)C(=O)Nc1ccc(C)cc1C)c1nc2ccc([N+](=O)[O-])cc2[nH]c1=O` (stereo not given), for which the growth inhibition in assay [1] was 9.05%; in assay [2], -1.7%; in assay [3] it was 4.05%; in assay [4], 7.95%; in assay [5] it was 4.2%; in assay [6], 6.65%.
`OC1CCCN(CCNN2CCCC2)C1` (stereo not given): the growth inhibition is 17.9% in assay [1]; 9.65% in assay [2]; 15.4% in assay [3]; 31.1% in assay [4]; 2.35% in assay [5]; 15.3% in assay [6].
Consider `O=S1(=O)c2ccccc2N(O)C2=NCCN21`, for which the growth inhibition is -50.1% in assay [1]; -46.7% in assay [2]; -65.8% in assay [3]; -6.35% in assay [4]; -30.9% in assay [5]; -33.9% in assay [6].
As for `CN1CCCC2C(c3ccccc3)C(C3=NCCCC3)C(c3ccccc3)CC21` (stereo not given), the growth inhibition is -18.9% in assay [1]; -3.2% in assay [2]; -23.1% in assay [3]; -28.6% in assay [4]; -64.9% in assay [5]; -60.4% in assay [6].
For `CCCCCCCCCCCCCOCC(=O)OC`, the growth inhibition was -0.75% in assay [1]; 20.8% in assay [2]; -4.9% in assay [3]; -29% in assay [4]; 12.9% in assay [5]; 1.6% in assay [6].
As for `CSc1nc2nc(C)c(C)nc2c(=O)[nH]1`, the growth inhibition is -21.9% in assay [1]; -19.4% in assay [2]; -43.5% in assay [3]; 3.9% in assay [4]; -0.75% in assay [5]; -32% in assay [6].
For the compound `COc1cc(NCCC(=O)O)c2ncccc2c1`, the growth inhibition in assay [1] is -25.1%; in assay [2], -19.2%; in assay [3], -41.9%; in assay [4], -18.8%; in assay [5] it was -24.2%; in assay [6] it was 0.7%.
As to `COc1ccc(OC)c(/C=C2/C(=O)N(c3ccccc3)N=C2C)c1`, the growth inhibition in assay [1] is -7.55%; in assay [2], -1.25%; in assay [3], 5.6%; in assay [4], -1.85%; in assay [5], 15.5%; in assay [6] it was 4.75%.
For the compound `C[N+](C)(C)/N=C1\CC2CCC1C2` (stereo not given), the growth inhibition is 18.3% in assay [1]; -4.5% in assay [2]; -5.55% in assay [3]; 4.75% in assay [4]; 1.9% in assay [5]; 23.1% in assay [6].
On to `O=C(/C=C/c1ccccc1)NC(=S)Nc1ccc(F)c([N+](=O)[O-])c1`, for which the growth inhibition was 7.6% in assay [1]; 6.05% in assay [2]; 7.85% in assay [3]; 12.7% in assay [4]; 21.6% in assay [5]; 12.2% in assay [6].
Regarding `O=C1CCC(=O)N2C(=O)CCC(=O)N12`, the growth inhibition in assay [1] was -33.5%; in assay [2], -26.3%; in assay [3], -18.9%; in assay [4], -15.3%; in assay [5], 0.45%; in assay [6], 3.45%.
Turning to `CSc1ncnc2c1ncn2CC(=O)C1CCC2C3CCC4=CC(=O)CCC4(C)C3CCC12C` (stereo not given), the growth inhibition in assay [1] was 7%; in assay [2], -48.2%; in assay [3], -1.9%; in assay [4], -29.6%; in assay [5] it was -28.9%; in assay [6], 16.4%.
In the case of `CC(C)C(NC(=O)C(Cc1ccc(O)cc1)NC(=O)OCc1ccccc1)C(=O)O` (stereo not drawn) (Cbz-Tyr-Val-OH; configuration not given here), the growth inhibition in assay [1] is 10.2%; in assay [2], -3.25%; in assay [3] it was -3.85%; in assay [4] it was -29.6%; in assay [5], -3.15%; in assay [6], 1.8%.
